# According to PubChem BioAssay AID1159580 (chemical genetic matrix, 2015):
# The whole screen tested about 5,500 compounds, of which about 2,000 (36%) were called active. Not shown: some 18% with an inconclusive outcome. Some of the results follow. Values without a mark were called inactive. Cut-off read from the data, not from the text of the source: active = normalized growth mostly below about 0.91 (no sharp cut-off); inconclusive = no clear call, values can overlap the other calls; inactive = mostly above about 0.92.
# Assay: chemical genetic growth profiling, strain panel (AID 1159580);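 note: tested at 20 µM; growth read once vehicle control cultures reached saturation at 30 °C; 1 = growth at the plate median or of vehicle wells; lower values mean less growth of the strain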
# Conditions: S. cerevisiae deletion strains, growth OD
compound,measurement,setting,value
COc1ccc(C(=O)c2ccccc2)c(O)c1O,normalized growth,"locus YAL013W, strain DEP1, hits give low values",0.929
same,normalized growth,"locus YAL021C, strain ccr4, hits give low values",0.981
same,normalized growth,"locus YAL026C, strain drs2, hits give low values",0.973
same,normalized growth,"locus YAL030W, strain snc1, hits give low values",0.974
same,normalized growth,"locus YBL061C, strain skt5, hits give low values",0.973
same,normalized growth,"locus YBR009C, strain hhf1, hits give low values",0.973
same,normalized growth,"locus YBR021W, strain FUR4, hits give low values",0.853
same,normalized growth,"locus YBR023C, strain chs3, hits give low values",0.969
same,normalized growth,"locus YBR171W, strain sec66, hits give low values",0.945
same,normalized growth,"locus YBR229C, strain ROT2, hits give low values",0.999
same,normalized growth,"locus YBR231C, strain swc5, hits give low values",0.962
same,normalized growth,"locus YBR279W, strain paf1, hits give low values",0.957
same,normalized growth,"locus YCL011C, strain gbp2, hits give low values",0.968
same,normalized growth,"locus YCL016C, strain dcc1, hits give low values",0.986
same,normalized growth,"locus YCL029C, strain bik1, hits give low values",0.956
same,normalized growth,"locus YCL061C, strain MRC1, hits give low values",0.968
same,normalized growth,"locus YCL069W, strain vba3, hits give low values",0.986
same,normalized growth,"locus YCR088W, strain abp1, hits give low values",0.981
same,normalized growth,"locus YDL005C, strain med2, hits give low values",0.971
same,normalized growth,"locus YDL035C, strain GPR1, hits give low values",0.974
same,normalized growth,"locus YDL040C, strain nat1, hits give low values",0.985
same,normalized growth,"locus YDL074C, strain BRE1, hits give low values",0.868
same,normalized growth,"locus YDL101C, strain DUN1, hits give low values",0.953
same,normalized growth,"locus YDL134C, strain PPH21, hits give low values",0.904
same,normalized growth,"locus YDL185W, strain tfp1, hits give low values",0.901 (active)
same,normalized growth,"locus YDL192W, strain arf1, hits give low values",0.892 (active)
same,normalized growth,"locus YDR001C, strain nth1, hits give low values",0.975
same,normalized growth,"locus YDR069C, strain doa4, hits give low values",0.939
same,normalized growth,"locus YDR101C, strain arx1, hits give low values",0.983
same,normalized growth,"locus YDR137W, strain rgp1, hits give low values",0.787 (active)
same,normalized growth,"locus YDR159W, strain sac3, hits give low values",0.975
same,normalized growth,"locus YDR162C, strain NBP2, hits give low values",0.947
same,normalized growth,"locus YDR195W, strain ref2",1.02
same,normalized growth,"locus YDR297W, strain sur2, hits give low values",0.966
same,normalized growth,"locus YDR318W, strain mcm21, hits give low values",0.933
same,normalized growth,"locus YDR334W, strain swr1, hits give low values",0.951
same,normalized growth,"locus YDR335W, strain msn5, hits give low values",0.97
same,normalized growth,"locus YDR388W, hits give low values",0.962
same,normalized growth,"locus YDR392W, strain spt3, hits give low values",0.851
same,normalized growth,"locus YDR502C, strain sam2, hits give low values",0.9 (active)
same,normalized growth,"locus YEL003W, strain gim4, hits give low values",0.96
same,normalized growth,"locus YEL037C, strain rad23, hits give low values",0.964
same,normalized growth,"locus YEL061C, strain CIN8 (second series), hits give low values",0.974
same,normalized growth,"locus YEL061C, strain CIN8, hits give low values",0.967
same,normalized growth,"locus YER015W, strain faa2, hits give low values",0.965
same,normalized growth,"locus YER016W, strain bim1, hits give low values",0.972
same,normalized growth,"locus YER110C, hits give low values",0.936
same,normalized growth,"locus YER111C, strain swi4, hits give low values",0.97
same,normalized growth,"locus YER155C, strain BEM2 (second series), hits give low values",0.81 (active)
same,normalized growth,"locus YER155C, strain BEM2, hits give low values",1.02
same,normalized growth,"locus YER167W, strain BCK2, hits give low values",0.997
same,normalized growth,"locus YFR010W, strain ubp6, hits give low values",0.937
same,normalized growth,"locus YGL078C, strain dbp3, hits give low values",0.909 (active)
same,normalized growth,"locus YGL086W, strain mad1, hits give low values",0.937
same,normalized growth,"locus YGL167C, strain pmr1, hits give low values",0.955
same,normalized growth,"locus YGL173C, strain kem1, hits give low values",0.948
same,normalized growth,"locus YGL227W, strain vid30, hits give low values",0.99
same,normalized growth,"locus YGL240W, strain doc1, hits give low values",0.92
same,normalized growth,"locus YGL248W, strain PDE1, hits give low values",0.92
same,normalized growth,"locus YGL253W, strain hxk2, hits give low values",0.979
same,normalized growth,"locus YGR078C, strain PAC10, hits give low values",0.891
same,normalized growth,"locus YGR135W, strain pre9, hits give low values",0.846 (active)
same,normalized growth,"locus YGR252W, strain gcn5, hits give low values",0.698 (active)
same,normalized growth,"locus YHR013C, strain ard1, hits give low values",0.941
same,normalized growth,"locus YHR027C, strain rpn1, hits give low values",0.959
same,normalized growth,"locus YHR030C, strain SLT2, hits give low values",0.979
same,normalized growth,"locus YHR079C, strain IRE1 (second series), hits give low values",0.932
same,normalized growth,"locus YHR094C, strain hxt1, hits give low values",0.955
same,normalized growth,"locus YHR129C, strain ARP1, hits give low values",0.927
same,normalized growth,"locus YHR142W, strain chs7, hits give low values",0.939
same,normalized growth,"locus YHR200W, strain rpn10, hits give low values",0.937
same,normalized growth,"locus YIL066C, strain RNR3, hits give low values",0.976
same,normalized growth,"locus YIL073C, strain SPO22, hits give low values",0.897
same,normalized growth,"locus YIL125W, strain kgd1, hits give low values",0.969
same,normalized growth,"locus YIR030C, strain dcg1, hits give low values",0.958
same,normalized growth,"locus YJL092W, strain hpr5, hits give low values",0.967
same,normalized growth,"locus YJL095W, strain BCK1 (second series), hits give low values",0.971
same,normalized growth,"locus YJL095W, strain BCK1, hits give low values",0.724 (active)
same,normalized growth,"locus YJL115W, strain asf1, hits give low values",0.945
same,normalized growth,"locus YJL129C, strain trk1, hits give low values",0.966
same,normalized growth,"locus YJL134W, strain LCB3, hits give low values",0.991
same,normalized growth,"locus YJL154C, strain vps35, hits give low values",0.972
same,normalized growth,"locus YJL164C, strain tpk1, hits give low values",0.96
same,normalized growth,"locus YJL166W, strain qcr8, hits give low values",0.973
same,normalized growth,"locus YJL168C, strain set2, hits give low values",0.96
same,normalized growth,"locus YJL187C, strain SWE1 (second series), hits give low values",0.885
same,normalized growth,"locus YJL187C, strain SWE1, hits give low values",0.971
same,normalized growth,"locus YJR043C, strain POL32, hits give low values",0.942
same,normalized growth,"locus YKL009W, strain mrt4, hits give low values",0.933
same,normalized growth,"locus YKL068W, hits give low values",0.957
same,normalized growth,"locus YKL085W, strain MDH1 (second series), hits give low values",0.963
same,normalized growth,"locus YKL085W, strain MDH1, hits give low values",0.963
same,normalized growth,"locus YKL160W, strain elf1, hits give low values",0.971
same,normalized growth,"locus YKR001C, strain vps1, hits give low values",0.781 (active)
same,normalized growth,"locus YKR026C, strain gcn3, hits give low values",0.964
same,normalized growth,"locus YKR091W, strain srl3, hits give low values",0.978
same,normalized growth,"locus YLL001W, strain dnm1, hits give low values",0.974
same,normalized growth,"locus YLL026W, hits give low values",0.988
same,normalized growth,"locus YLL041C, strain sdh2, hits give low values",0.957
same,normalized growth,"locus YLR027C, strain aat2, hits give low values",0.975
same,normalized growth,"locus YLR039C, strain RIC1, hits give low values",0.788
same,normalized growth,"locus YLR058C, strain SHM2, hits give low values",0.933
same,normalized growth,"locus YLR102C, strain apc9, hits give low values",0.974
same,normalized growth,"locus YLR221C, strain rsa3, hits give low values",0.98
same,normalized growth,"locus YLR258W, strain gsy2, hits give low values",0.97
same,normalized growth,"locus YLR262C, strain YPT6 (second series), hits give low values",0.843 (active)
same,normalized growth,"locus YLR262C, strain YPT6, hits give low values",0.824
same,normalized growth,"locus YLR268W, strain sec22, hits give low values",0.907
same,normalized growth,"locus YLR320W, strain mms22, hits give low values",0.936
same,normalized growth,"locus YLR330W, strain CHS5, hits give low values",0.947
same,normalized growth,"locus YLR342W, strain FKS1 (second series), hits give low values",0.851
same,normalized growth,"locus YLR342W, strain FKS1, hits give low values",0.977
same,normalized growth,"locus YLR357W, strain rsc2, hits give low values",0.885
same,normalized growth,"locus YLR370C, strain arc18, hits give low values",0.975
same,normalized growth,"locus YLR371W, strain rom2, hits give low values",0.948
same,normalized growth,"locus YLR384C, strain iki3, hits give low values",0.968
same,normalized growth,"locus YLR418C, strain cdc73, hits give low values",0.825 (active)
same,normalized growth,"locus YML016C, strain PPZ1, hits give low values",0.979
same,normalized growth,"locus YML032C, strain rad52, hits give low values",0.926
same,normalized growth,"locus YML120C, strain ndi1, hits give low values",0.967
same,normalized growth,"locus YML124C, strain tub3, hits give low values",0.957
same,normalized growth,"locus YMR058W, strain fet3, hits give low values",0.897 (active)
same,normalized growth,"locus YMR078C, strain ctf18, hits give low values",0.931
same,normalized growth,"locus YMR125W, strain sto1, hits give low values",0.97
same,normalized growth,"locus YMR129W, hits give low values",0.973
same,normalized growth,"locus YMR205C, strain PFK2, hits give low values",0.991
same,normalized growth,"locus YMR223W, strain ubp8, hits give low values",0.909
same,normalized growth,"locus YMR231W, strain pep5, hits give low values",0.973
same,normalized growth,"locus YMR307W, strain GAS1, hits give low values",0.983
same,normalized growth,"locus YNL067W, strain RPL9B, hits give low values",0.918
same,normalized growth,"locus YNL071W, strain lat1, hits give low values",0.971
same,normalized growth,"locus YNL153C, strain GIM3, hits give low values",0.906
same,normalized growth,"locus YNL209W, strain ssb2, hits give low values",0.965
same,normalized growth,"locus YNL233W, strain BNI4, hits give low values",0.895
same,normalized growth,"locus YNL248C, strain rpa49, hits give low values",0.984
same,normalized growth,"locus YNL250W, strain rad50, hits give low values",0.9
same,normalized growth,"locus YNL271C, strain bni1, hits give low values",0.908 (active)
same,normalized growth,"locus YNL298W, strain CLA4, hits give low values",0.965
same,normalized growth,"locus YNL307C, strain MCK1, hits give low values",0.906 (active)
same,normalized growth,"locus YNL322C, strain KRE1 (second series), hits give low values",0.978
same,normalized growth,"locus YNR049C, strain mso1, hits give low values",0.983
same,normalized growth,"locus YNR052C, strain pop2, hits give low values",0.896 (active)
same,normalized growth,"locus YOL006C, strain TOP1, hits give low values",0.69
same,normalized growth,"locus YOL012C, strain htz1",0.47
same,normalized growth,"locus YOL147C, strain pex11, hits give low values",0.963
same,normalized growth,"locus YOR001W, strain rrp6, hits give low values",0.955
same,normalized growth,"locus YOR061W, strain CKA2, hits give low values",0.989
same,normalized growth,"locus YOR069W, strain VPS5, hits give low values",0.948
same,normalized growth,"locus YOR070C, strain gyp1, hits give low values",0.975
same,normalized growth,"locus YOR080W, strain dia2, hits give low values",0.989
same,normalized growth,"locus YOR083W, strain WHI5, hits give low values",0.953
same,normalized growth,"locus YOR106W, strain vam3, hits give low values",0.932
same,normalized growth,"locus YOR136W, strain idh2, hits give low values",0.952
same,normalized growth,"locus YOR144C, strain elg1, hits give low values",0.971
same,normalized growth,"locus YOR184W, strain ser1, hits give low values",0.996
same,normalized growth,"locus YOR265W, strain rbl2, hits give low values",0.973
same,normalized growth,"locus YOR270C, strain vph1, hits give low values",0.854
same,normalized growth,"locus YOR290C, strain snf2, hits give low values",0.929
same,normalized growth,"locus YOR316C, strain cot1, hits give low values",0.948
same,normalized growth,"locus YPL051W, strain arl3, hits give low values",0.936
same,normalized growth,"locus YPL078C, strain atp4, hits give low values",0.975
same,normalized growth,"locus YPL106C, strain sse1, hits give low values",0.901
same,normalized growth,"locus YPL240C, strain hsp82, hits give low values",0.954
same,normalized growth,"locus YPL241C, strain CIN2, hits give low values",0.977
same,normalized growth,"locus YPR119W, strain clb2, hits give low values",0.947
same,normalized growth,"locus YPR141C, strain kar3, hits give low values",0.923
same,normalized growth,"locus YPR163C, strain tif3, hits give low values",0.813 (active)
same,normalized growth,"locus YPR167C, strain met16, hits give low values",0.919 (active)
same,normalized growth,"strain wtn01, hits give low values",0.971
